Screening data: PubChem BioAssay, National Center for Advancing Translational Sciences (NCATS)
aGlu spleen mod: qHTS Assay for Inhibitors and Activators of Human alpha-Glucosidase From Spleen Homogenate; Lysosomal alpha-glucosidase (Homo sapiens), P10253; 240,000 compounds, 0.006% hits; human spleen homogenate, 4-MU-alpha-glucoside fluorescence; AID 2112, 2009; Potency, µM (series often up to 79.9 µM), inactives show at the top dose activity change, negative = inhibition, most hits filed as inhibitors;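 also: potency is read from the fitted curve at half-maximal effect; 0% = enzyme with vehicle and -100% = no enzyme basal signal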
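Human spleen homogenate (1 ug) with 4-methylumbelliferyl-alpha-D-glucopyranoside (1 mM final) in 50 mM citrate/phosphate pH 5.0, 0.01% Tween-20; 40 min at 37 C. Stopped at pH 10; 4-MU fluorescence Ex 365/Em 440 nm; AC50 by Hill fit.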
GAA glycogen: qHTS Assay for Inhibitors and Activators of Human alpha-Glucosidase Cleavage of Glycogen; recombinant GAA, glycogen substrate, Amplex Red glucose oxidase fluorescence; Potency, µM (doses to about 76.4 µM), without a hit: at the top dose activity change, negative = inhibition, hits mostly inhibitors; 300,000 compounds, 0.38% hits;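 also: potency is read from the fitted curve at half-maximal effect; 0% = full enzyme reaction and -100% = no-enzyme basal signal; the screen sought inhibitors and activators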
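Recombinant human enzyme (4 nM); glycogen substrate; 37 C, 40 min, pH 5.0. Readout: coupled glucose oxidase/Amplex Red fluorescence.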
GLA inh pH 4.5: qHTS Assay for Inhibitors of Human alpha-Galactosidase at pH 4.5; Alpha-galactosidase A (Homo sapiens), P06280; purified enzyme, 4-MU-alpha-Gal fluorescence, pH 4.5; activity change, negative = inhibition, % at 105 µM; 230,000 tested, under 10 active;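 also: 0% = full activity with enzyme and -100% = basal without enzyme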
GAA inhib: qHTS Assay for Inhibitors of Human alpha-Glucosidase as a Potential Chaperone Treatment of Pompe Disease; Potency, µM (doses to about 76.9 µM), for inactives: top-dose activity change, negative = inhibition, usual class: inhibitors; Lysosomal alpha-glucosidase (Homo sapiens), P10253; 200,000 compounds, 0.005% hits; purified human GAA, 4-MU-alpha-glucoside fluorescence;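 also: potency is read from the fitted curve at half-maximal effect; plate controls were uninhibited enzyme wells for no effect and no-enzyme background for full effect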
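qHTS format, compound range up to 77 uM. Human lysosomal enzyme at 4 nM, 400 uM 4-MU glucoside substrate, pH 5.0, 20 min room temperature; fluorescence after alkaline stop gives activity normalized to controls.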
aGal spleen mod: qHTS Assay for Inhibitors and Activators of Human alpha-Galactosidase From Spleen Homogenate. Potency, µM (doses to about 80 µM), without a hit: top-dose activity change, negative = inhibition, usual class: inhibitors. human spleen homogenate, 4MU-alpha-Gal fluorescence, 40 min. 240,000 compounds, 0.008% hits. Alpha-galactosidase A (Homo sapiens), P06280;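 also: potency is read from the fitted curve at half-maximal effect; 0% = enzyme with vehicle and -100% = no enzyme basal signal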
Target sequence (P06280 32-429 limits assumed): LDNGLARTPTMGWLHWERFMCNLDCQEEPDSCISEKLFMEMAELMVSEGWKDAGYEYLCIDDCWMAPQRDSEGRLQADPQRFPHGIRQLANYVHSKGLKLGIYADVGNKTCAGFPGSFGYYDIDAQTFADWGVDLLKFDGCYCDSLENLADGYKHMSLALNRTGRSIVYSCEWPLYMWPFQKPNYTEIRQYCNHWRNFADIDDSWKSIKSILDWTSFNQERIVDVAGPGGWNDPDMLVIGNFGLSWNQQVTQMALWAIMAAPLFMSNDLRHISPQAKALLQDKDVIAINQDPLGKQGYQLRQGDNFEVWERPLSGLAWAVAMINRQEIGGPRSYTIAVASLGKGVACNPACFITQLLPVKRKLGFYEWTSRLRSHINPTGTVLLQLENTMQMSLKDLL
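Spleen homogenate 1 ug + cpd (titration) + 4-MU-alpha-D-galactopyranoside 1 mM; 37C 40 min; 50 mM citrate/phosphate pH 5.0, 0.01% Tween-20; stop pH 10; fluorescence 365/440; AC50 via Hill.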
An asterisk follows results filed as active; u = inconclusive; x = no result shown; ! = not confirmed by another sample; [ ] = another dose, or the depositor's remark. Most compounds without a hit are left out; they make up all but 0.4% or so of the library. Calls follow the shape of the dose curve; as a rule, active = well fitted curve in the direction sought with a large enough effect; inconclusive = small, poorly fitted or top-dose-only effect, or another doubt; inactive = no such curve, though single readings can be large; an effect the other way counts as inactive or inconclusive.

SMILES	aGlu spleen mod	GAA glycogen	GLA inh pH 4.5	GAA inhib	aGal spleen mod
CC(=O)N1CCN(c2ccc(NCc3cccc4ccccc34)cc2)CC1	x	-16%[15.3 µM]	x	x	x
CC(=O)Nc1cc(OC(C)=O)c2nonc2c1OC(C)=O	-7%	16µM*	2	-5%	-10%
Oc1ccc(/C=N/N2CCN(C3c4ccccc4-c4ccccc43)CC2)cc1O	0%	10µM*	-8	x	0%
CCOC(=O)c1c(NC(=O)COc2cccc(C(F)(F)F)c2)sc2c1CCC(C)C2 (centres undefined)	x	14%[76.3 µM]	x	x	x
CSc1ccc(CCNC(=O)CCCn2c(=O)c3cccn3c3ccccc32)cc1	x	10%[76.3 µM]	x	x	x
Cn1cnc([N+](=O)[O-])c1Nc1ccc(O)cc1	-9%	28µM*	-8	u	3%
O=c1cc(-c2ccccc2)oc2cc(O)c(O)c(O)c12	9%	x	-14	x	11%
CC(Cc1ccc(O)c(O)c1)C(C)Cc1ccc(O)c(O)c1 (centres undefined)	-1%	x	-5	x	-9%
Cc1cc(C)cc(Nc2nc3c(S(=O)(=O)c4cccc(Cl)c4)nnn3c3ccsc23)c1	x	40µM*	x	x	x
CC(C)(C)c1ccc(N2C[C@@H](COc3ccc(C(=O)O)cc3)CC2=O)cc1	-5%	x	x	x	-15%
COc1ccc(CNC(=O)CCCc2nnc3n(C(C)C)c(=O)c4sccc4n23)cc1	x	-15%[76.3 µM]	x	x	x
COC(=O)c1ccccc1NS(=O)(=O)c1ccc(Cl)nc1	-4%	1%	-2	3%	0%
Cc1ccc(Nc2c(-c3c[nH]c4ccccc34)nc3ccccn23)cc1	x	4.5µM*	x	x	x
COCCNc1c(-c2ccc(O)cc2)nc2ccc(Cl)cn12	-13%	10µM*	-1	1%	2%
CCOc1cc(C2C3=C(CCCC3=O)NC3=C2C(=O)CCC3)cc(Cl)c1O	-12%	35µM*	-4	-4%	-7%
O=S(=O)(Nc1ccccc1O)c1ccc(Cl)nc1	-3%	20µM*	-5	x	-2%
O=S(=O)(c1ccccc1)N1CCC2(CCN(c3ccc(-c4ccccc4)cc3)CC2)CC1	4%	x	x	x	-2%
CCOc1ccc(Nc2nc(Cc3nnc(SCC(=O)O)o3)cs2)cc1	-4%	14µM*	-13	8%	-1%
O=S(=O)(c1ccc(NC(=S)N/N=C/c2ccc(O)c(O)c2)cc1)N1CCOCC1	-9%	25µM*	-2	x	0%
Cc1ccc(-c2nc3ncccn3c2NC2CCCC2)o1	-3%	14µM*	-7	5%	6%
Oc1ccc(-c2csc(-c3cccnc3)n2)c(O)c1	5%	-10%	0	1%	4%
CC(Sc1nc(NCc2ccccc2)nc(N(C)C)n1)C(=O)Nc1ccccc1 (centres undefined)	-7%	-1%	-5	-4%	-5%
CCCc1cc(=O)[nH]c(Nc2cccc(Cl)c2Cl)n1	x	-8%[76.3 µM]	x	x	x
CC1=C(C(N)=O)C(c2ccc(C(C)C)cc2)n2nc(SCc3ccccc3F)nc2N1 (centres undefined)	x	-6%[76.3 µM]	x	x	x
N[C@@H](Cc1cc(I)c(Oc2ccc(O)cc2)c(I)c1)C(=O)O	-7%	x	x	x	17%
COc1ccccc1N(O)C1CC(=O)N(c2ccc(F)cc2)C1=O (centres undefined)	-5%	18µM*	10	2%	2%
Cc1ccc(-n2nc(C)c3c2OC(N)=C(C#N)C3c2ccco2)cc1 (centres undefined)	-6%	u	-5	2%	0%
CCOc1ccc(NCC(=O)Nc2ccc(Cl)cc2C)cc1	2%	u	-4	4%	-3%
Cc1c(N=Cc2cccs2)c(=O)n(-c2ccccc2)n1C	8%	25µM*	-11	-3%	12%
C/C(=N\NC(=O)c1ccc(O)cc1)c1ccc2c(c1)Nc1ccccc1S2	-12%	u	-7	-9%	-17%
